Screens as filed in PubChem.
IDE act = activators of human insulin-degrading enzyme in cells | P14735 | HEK cells, FAbeta-B cleavage, fluorescence polarization; 0% vehicle, 100% cell-free pure enzyme wells | activation, % at 5.96 µM | 340,000 compounds, 0.073% hits | AID 493087;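 active = activation above the mean of all tested compounds plus 3 SD, set per screening campaign, cut at about 17% in these data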
Calb FLC = C. albicans growth modulation with fluconazole | C. albicans CaCi-2 (fluconazole-resistant clinical isolate) + fluconazole, Alamar Blue growth, 48 h | growth inhibition, % (test concentration not listed) | 300,000 compounds, 0.57% hits;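 active = growth inhibition above about 58% in most replicates, limit read from the data, passing the limit was not always enough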;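 note: all wells also contain fluconazole at 8 µg/ml as a sub-toxic cotreatment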
Rin1 Abl inh = inhibitors of human Rin1-Abl protein interaction. inhibition, % at 7.35 µM. 360,000 compounds, 0.4% hits. TR-FRET Rin1/Abl binding, biochemical. P00519+Q13671; in the data active = inhibition above about 5%, passing the limit was not always enough
TPT1 inh = blocks Candida albicans tRNA 2'-phosphotransferase; recombinant caTPT1, FP RNA substrate dephosphorylation; inhibition, % at 5 µM; 300,000 compounds, 0.81% hits; AID 1962;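 active = inhibition above the mean of all tested compounds plus 3 SD, set per screening campaign, cut at about 24% in these data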
Rpn11 inh = blocks the human proteasome subunit Rpn11; human 26S proteasome, Ub4-pepOG fluorescence polarization; 20S core pre-blocked with epoxomicin; inhibition, % at 20 µM; 360,000 compounds, 0.59% hits; AID 588493;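 active = inhibition at 20 µM, scaled to each plate's controls, above about 33%, limit read from the data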
IDE cell inh = inhibitors of human insulin-degrading enzyme in cells; P14735; HEK cells, FAbetaB cleavage, fluorescence polarization; inhibition, % at 5.59 µM; 320,000 compounds, 0.41% hits; AID 434962;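 active = percent inhibition above the average of all tested compounds plus 3 SD, set per screening campaign, cut at about 16% in these data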;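 note: IDE supplied by intact live HEK cells; FP after avidin binding of uncleaved biotin substrate so inhibition keeps polarization high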
Rpn11 inh conf = confirmation of human proteasome Rpn11 inhibitors | shares compounds with Rpn11 inh | purified human 26S proteasome, Ub4-pepOG fluorescence polarization; proteasome pretreated with epoxomicin | inhibition, % at 20 µM | 1,900 compounds, 29% hits | AID 602318
MMP-2 inh = blocks human MMP-2, flagging nonselective RPN11 hits. shares compounds with Rpn11 inh. recombinant MMP-2, FRET peptide cleavage fluorescence. inhibition, % at 20 µM. 1,900 compounds, 4% hits;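 note: human MMP-2 activated beforehand with APMA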
Thrombin FP = thrombin (bovine) inhibition counter-screen; shares compounds with Rpn11 inh; bovine thrombin cleavage of Ub4-pepOG, fluorescence polarization; inhibition, % at 20 µM; 1,900 compounds, 13% hits;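 active = mean inhibition at least 40% at 20 µM, or signal 3 deviations below plate average, so some actives read negative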
Target sequence (P00735 whole entry, looked up): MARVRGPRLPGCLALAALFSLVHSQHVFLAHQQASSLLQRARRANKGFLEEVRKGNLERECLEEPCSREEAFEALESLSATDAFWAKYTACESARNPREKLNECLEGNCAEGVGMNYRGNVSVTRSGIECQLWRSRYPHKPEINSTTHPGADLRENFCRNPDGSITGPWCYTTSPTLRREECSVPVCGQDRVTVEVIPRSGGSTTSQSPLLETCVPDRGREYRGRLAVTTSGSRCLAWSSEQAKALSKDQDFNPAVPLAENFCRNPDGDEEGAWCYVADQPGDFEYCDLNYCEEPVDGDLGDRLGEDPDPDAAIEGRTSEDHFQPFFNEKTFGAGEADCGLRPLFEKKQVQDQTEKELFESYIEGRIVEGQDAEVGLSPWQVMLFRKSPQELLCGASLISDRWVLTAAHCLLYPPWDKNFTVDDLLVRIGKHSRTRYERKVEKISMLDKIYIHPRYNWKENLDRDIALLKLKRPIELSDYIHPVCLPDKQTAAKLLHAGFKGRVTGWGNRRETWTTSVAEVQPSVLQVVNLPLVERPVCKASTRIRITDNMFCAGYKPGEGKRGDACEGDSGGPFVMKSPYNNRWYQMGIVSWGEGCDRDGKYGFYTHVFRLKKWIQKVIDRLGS
Hits are given with their value; i = inactive; ? = inconclusive; nt = not tested or not shown; + = active, no number. Most compounds without a hit are left out; they make up all but 2.3% or so of the library. Cut-off read from the data, not from the text of the source, unless noted: active = inhibition above about 40%; inactive = the rest.

SMILES	IDE act	Calb FLC	Rin1 Abl inh	TPT1 inh	Rpn11 inh	IDE cell inh	Rpn11 inh conf	MMP-2 inh	Thrombin FP
COc1ccc(CC(=O)Nc2c3c(nn2C(C)(C)C)CS(=O)(=O)C3)cc1	i	i	i	i	i	i	nt	nt	nt
COc1cnc(-c2ccccn2)nc1N(C)c1ccccc1	i	?	i	i	i	i	nt	nt	nt
Cc1cccc(-n2cnc(C(=O)N/N=C\c3ccc(Br)cc3)c2)n1	i	i	i	i	49	i	i	i	i
Cc1cc(C)n(C(=O)CNC(=O)/C=C/c2ccccc2)n1	i	i	i	i	72	i	i	i	i
Cn1c2ccccc2c2cc(C(=O)OCC(=O)N3CC(=O)Nc4ccccc43)sc21	i	i	i	i	65	i	121	i	88
O=C(Nc1nnc(SCCN2CCOCC2)s1)C1CC(=O)N(c2ccc(F)cc2)C1 (stereo not drawn)	i	i	i	i	i	i	nt	nt	nt
CNC(=O)C12CCC(C)(c3nc4cc(C)c(C)cc4nc31)C2(C)C (stereo not drawn)	i	i	i	i	i	i	nt	nt	nt
COc1cc(CNc2ncnc3c2ncn3[C@H]2CN(Cc3ccccc3)C[C@@H](COC(C)=O)O2)cc(OC)c1OC	nt	nt	i	nt	i	nt	nt	nt	nt
CC1CCCN(CCCNC(=O)C2CCN(S(=O)(=O)N3CCC4(CC3)OCCO4)CC2)C1 (stereo not drawn)	i	i	i	i	i	i	nt	nt	nt
Cc1[nH][nH]c(=O)c1C(c1ccc(-c2cccc(C(=O)O)c2)o1)c1c(C)[nH][nH]c1=O	i	i	i	i	i	i	nt	nt	nt
Cc1ccc(F)cc1C(=O)N1CCOCC1c1cc(C(=O)NCc2ccccc2)no1 (stereo not drawn)	nt	nt	i	nt	i	nt	nt	nt	nt
Cc1noc(/C=C/Nc2ccc(F)cc2F)c1[N+](=O)[O-]	i	i	i	i	i	i	nt	nt	nt
CCCCCCCCCCCC1N=C(N)NC(CCCO)=C1C(=O)OC (stereo not drawn)	i	nt	i	nt	86	nt	49	i	i
COc1ccc(N2CCN(CC(O)COc3ccc4c(c3)CCC4)CC2)cc1 (stereo not drawn)	i	i	i	i	105	i	i	i	i
CCN(CC)c1ccc(C=C2C(=O)OC(c3ccccc3)OC2=O)cc1 (stereo not drawn)	i	i	i	i	77	i	77	i	76
C=CCn1c(C#N)c(N)sc1=N	i	i	i	i	44.7	i	i	i	i
Nc1nccnc1C(=O)OCC(=O)c1ccc[nH]1	i	nt	i	i	i	i	nt	nt	nt
COc1ccccc1C(CNC(=O)C1CC(=O)N(Cc2ccccc2)C1)N1CCCC1 (stereo not drawn)	i	nt	i	nt	i	i	nt	nt	nt
CCc1ccc(-n2cc(-c3ccc(F)cc3)[n+]3c2SCCC3)cc1	i	i	i	i	i	i	nt	nt	nt
CCOC(=O)C1=C(N)n2c(s/c(=C\c3ccncc3)c2=O)=C(C(=O)OCC)C1c1ccncc1 (stereo not drawn)	nt	i	i	i	i	i	nt	nt	nt
COc1cc(-c2ccc(Nc3ccccc3C(=O)O)c(OC)c2)ccc1Nc1ccccc1C(=O)O	i	nt	i	nt	48	nt	41	72	i
N#Cc1c(-c2ccccc2)cc(-c2ccccc2)[nH]c1=O	i	i	i	i	i	i	nt	nt	nt
COc1ccc(CN2CCC(n3nccc3NC(=O)C3CC3)CC2)c(Cl)c1OC	i	i	i	i	i	i	nt	nt	nt
O=C(Nc1ccc(Cl)cc1)Nc1cccc(C(=O)O)c1	nt	i	i	i	i	i	nt	nt	nt
COCCNC(=O)C1(C)CCCN(C(=O)c2cc(F)ccc2C)C1 (stereo not drawn)	nt	nt	i	nt	i	nt	nt	nt	nt
SMILES	IDE act	Calb FLC	Rin1 Abl inh	TPT1 inh	Rpn11 inh	IDE cell inh	Rpn11 inh conf	MMP-2 inh	Thrombin FP
C=CCn1c(CCC(=O)O)ccc1-c1ccc(OC)cc1	i	?	i	i	38	i	i	i	i
O=C(CCCN1C(=O)/C(=C\c2cccs2)SC1=S)Nc1ccccn1	i	?	i	i	34	i	i	i	i
O=C(NCc1ccco1)C1CC(c2cc(C(F)(F)F)cc(C(F)(F)F)c2)=NO1 (stereo not drawn)	i	i	i	i	i	i	nt	nt	nt
CC(=O)c1ccc(NC(=O)c2ccc(S(=O)(=O)N3CCCC3)cc2)cc1	i	i	i	i	i	i	nt	nt	nt
COc1ccc(S(=O)(=O)N2CCCC(C(=O)NCc3ccncc3)C2)cc1 (stereo not drawn)	i	i	i	i	+	i	i	i	i
CC1C(=O)N(Cc2cn(Cc3ccco3)nn2)CCS(=O)(=O)N1Cc1ccc(-c2cccnc2)cc1 (stereo not drawn)	nt	nt	i	nt	46.4	nt	i	i	i
COc1ccccc1Cc1c(-c2cccc(Cl)c2)nc2ccc(Br)cn12	nt	nt	i	nt	61.3	nt	50.1	i	i
O=C(N/N=C/c1ccc(Cl)cc1Cl)c1ccc2nc[nH]c2c1	i	?	i	i	62	i	63	i	i
CCCc1nc2c3ccccc3ccn2c1Cc1ccc(C)cc1	nt	nt	i	nt	43	nt	i	i	i
CCC(CC)C(=O)c1c[nH]c(C(=O)NCc2ccccc2OC)c1	i	i	i	i	i	i	nt	nt	nt
N#C/C(=C/C1=C(N2CCOCC2)C(=C/c2ccc(Cl)cc2Cl)/CC1)C(=O)Nc1ccccc1F	i	nt	i	nt	41.6	nt	i	i	i
O=C(Nc1ccncc1)c1sc2ccccc2c1Cl	i	i	i	i	i	i	nt	nt	nt
O=[N+]([O-])c1ccc(Sc2cccc3cccnc23)c([N+](=O)[O-])c1	i	i	i	i	71	i	57	i	i
O=C(CN1C(=O)/C(=C/c2ccc(F)cc2)SC1=S)N1CCN(CCc2ccccn2)CC1	i	i	i	i	41.7	i	i	i	i
CCCCOc1ccc2c(c1)/C(=C(\C(Cl)=C(Cl)Cl)[N+](=O)[O-])N2	i	i	i	i	37	i	i	i	i
COc1ccccc1Cc1c(-c2cccc(Br)c2)nc2c(C)cc(Br)cn12	nt	nt	i	nt	42	nt	i	i	i
C(=C\c1ccc2ccccc2n1)/c1ccccc1	i	i	i	i	i	i	nt	nt	nt
N#Cc1ccc(-c2ccc(OCC(=O)NCC(=O)Nc3ccc(F)c(F)c3F)cc2)cc1	i	i	i	i	143.6	i	96.7	i	i
Clc1ccc(Br)cc1-c1nc(-c2ccncc2)no1	i	i	i	i	88	i	i	i	i
O=c1c(O)c(-c2ccc(O)cc2)oc2cc(O)cc(O)c12	i	i	i	i	i	i	nt	nt	nt
